Sfp inh: Sfp phosphopantetheinyl transferase inhibition. Q9F4F7. Biochemical Sfp PPTase activity, qHTS. Potency, µM, without a hit: largest response in the series, negative = inhibition, most hits filed as inhibitors. 310,000 compounds, 3.5% hits. AID 1490;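 further: the enzyme is Sfp with the accession as filed and its product quenches rhodamine fluorescence; 0% = enzyme reaction without inhibitor and -100% = no enzyme wells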
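Fluorescence-quenching assay: 15 nM Sfp-PPTase preincubated 15 min at room temperature with compound, then 5 uM rhodamine-CoA and 12.5 uM BHQ-2-labelled YbbR peptide added. Fluorescence (ex 525/em 598 nm) read at start and after 30 min; difference gives rate.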
ALOX12 inh: blocks human arachidonate 12S-lipoxygenase | Potency, µM (titrated, usually from 108 µM), inactives show top-dose activity change, negative = inhibition, most hits filed as inhibitors | AID 1671190 | P18054 | 580,000 compounds, 1.1% hits | purified 12hLO, xylenol orange hydroperoxide absorbance; further: on the % scale 0 is the no-effect control and ±100 the full control effect
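Purified human 12hLO at 150 nM in 25 mM Hepes, 0.01% Triton X-100, pH 7.0, preincubated 15 min at room temperature with compound. Reaction started with 40 uM arachidonic acid, 30 min at room temperature. Hydroperoxide measured by Fe-xylenol orange, 573/405 nm absorbance ratio.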
G9a block: G9a (human) methyltransferase inhibition; Q96KQ7; G9a H3K9 monomethylation, AlphaScreen, 2 h; Potency, µM (top dose mostly 102 µM), without a hit: at the highest dose activity, negative = inhibition, usual class: inhibitors; 350,000 compounds, 8.8% hits; AID 504332; further: on the % scale 0 is the no-effect control and ±100 the full control effect; nearly all actives have a fitted effect of over 75% in size
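Signal arises when biotinylated H3K9 peptide, once monomethylated, bridges streptavidin donor and antibody-captured acceptor beads. Enzyme at 20 nM was preincubated 15 min with test compounds; peptide 500 nM and SAM 20 uM then reacted for 2 h.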
JMJD2A Tudor inh: JMJD2A Tudor domain (human) inhibition. O75164. AlphaScreen JMJD2A-Tudor / H3K4me3 peptide binding. Potency, µM (doses to about 114 µM), without a hit: at the highest dose activity change, negative = inhibition, hits mostly inhibitors. 390,000 compounds, 4.4% hits. AID 504339; further: on the % scale 0 is the no-effect control and ±100 the full control effect; nearly all actives have a fitted effect of over 50% in size
BAZ2B block: blocks human BAZ2B; Potency, µM (top dose mostly 114 µM), without a hit: top-dose activity change, negative = inhibition, hits mostly inhibitors; Q9UIF8; AlphaScreen BAZ2B-H3K14Ac peptide displacement; 360,000 compounds, 4.4% hits; further: on the % scale 0 is the no-effect control and ±100 the full control effect; nearly all actives have a fitted effect of over 60% in size
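BAZ2B 50 nM plus b-H3(5-23)K14Ac 50 nM, PBS pH 7.4/0.01% Tween-20, 30 min RT; compound added (max 110 uM), 30 min RT; streptavidin donor/Ni-chelate acceptor beads 10 ug/mL final, 20 min dark; AlphaScreen read.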
HP1b chromo inh: blocks HP1-beta chromodomain binding to methylated histone tails. 390,000 compounds, 0.56% hits. Potency, µM (highest dose often 114 µM), for the others: top-dose activity change, negative = inhibition, usual class: inhibitors. AlphaScreen HP1-beta / biotin-H3K9me3 peptide binding. P83916. AID 540317; further: nearly all actives have a fitted effect of over 70% in size
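Compound inhibition of the preformed complex between 50 nM HP1-beta and 50 nM biotinylated H3K9me3 peptide was read by AlphaScreen. Buffer was PBS pH 7.4 with 0.01% Tween-20. Incubations ran 30 min at room temperature, with 10 ug/mL donor/acceptor beads.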
Starred values were filed as active, the others as inactive; ? = inconclusive; . = not tested or not shown; [ ] = remark or other dose. A selection: hits, their analogues and other compounds. The true share with any hit is near 8.7%. The call rests on the fitted dose curve; in most records, active means well fitted curve in the direction sought with a large enough effect; inconclusive means small, poorly fitted or top-dose-only effect, or another doubt; inactive means no such curve, though single readings can be large; an effect the other way counts as inactive or inconclusive. Potency means the concentration at half of the fitted maximal effect.

SMILES	Sfp inh	ALOX12 inh	G9a block	JMJD2A Tudor inh	BAZ2B block	HP1b chromo inh
CCn1c(C)cc(/C=C2\NC(=O)N(Cc3ccccc3)C2=O)c1C	-2.1%	2.6%	12.6µM*	89.1µM*	-32.0%	7.1%
CC(O)(c1ccc(F)c(F)c1)c1nc(/C=C/c2ccc(C(F)(F)F)cc2)cs1 (centres undefined)	.	35.5µM*	.	.	.	.
CN(C)c1ccc(NC(=O)c2ccc3nsnc3c2)cc1	-8.2%	?	4.47µM*	-35.3%	-11.3%	-13.4%
CCOC(=O)C1CCCN(S(=O)(=O)c2ccc3ccccc3c2)C1 (centres undefined)	-3.3%	.	-7.2%[12.7 µM]	32.4%	-3.7%	64.5%
COc1ccccc1OCCNC(=O)C1CCc2ncc(-c3ccc(F)cc3)n2C1 (centres undefined)	.	43.9%	.	.	.	.
CCOC(=O)c1cc2sccc2n1CC(=O)Nc1ccc(OC)cc1OC	9.8%	0.4%[57.4 µM]	12.6µM*	-21.9%	-6.8%	15.9%
CN1CCS/C1=C/C=C1/SC(=S)N(Cc2ccccc2)C1=O	?	4.4%	?	?	10µM*	12.6µM*
Cc1cc(C(=O)CSc2nncs2)c(C)n1-c1ccc2c(c1)OCO2	-9.2%	14.4%	?	?	44.7µM*	?
CN1CCS/C1=C/C=C1\SC(=S)N(CC(=O)O)C1=O	?	-15.6%	44.7µM*	?	50.1µM*	-4.0%
Cc1ccccc1Nc1nc(C(=O)N2CCCC2)cs1	.	7.5%	.	.	.	.
O=C(c1ccccn1)C1CCCN(C(=O)c2cnc(-c3cccnc3)nc2)C1 (centres undefined)	.	13.7%	.	.	.	.
COc1ccc(N2Cc3ccccc3C2=NC(=O)c2cncc(Br)c2)cc1	10.5%	-13.2%	31.6µM*	?	-30.1%	10.6%
CCc1c(C(=O)NNC(=S)Nc2ccc(S(=O)(=O)Nc3ncccn3)cc2)csc1C	17.5%	-12.5%	20µM*	-13.5%	0.9%	28.3%
COC(=O)[C@@H]1Cc2c([nH]c3ccccc23)[C@H]2C[C@@H](N3CCOCC3)C[C@@H](c3ccc(C(F)(F)F)cc3)N21	.	-17.2%	.	.	.	.
O=C1c2ccccc2NC(c2cccc(F)c2)N1Cc1ccccc1 (centres undefined)	0.3%	?	15.9%	17.0%	15.7%	46.8%
CC(C)CCN(C(=O)C1CSC2(C)CCC(=O)N12)c1c(N)n(Cc2ccccc2)c(=O)[nH]c1=O (centres undefined)	.	-13.7%	28.2µM*	-18.6%	?	5.4%
CCOC(=O)CN1CC23C=CC(O2)C(C(=O)NCc2cccs2)C3C1=O (centres undefined)	8.3%	-24.2%	10.3%	6.1%	-0.8%	40.0%
C=CCn1c(SCC(=O)NCC(=O)OCC)nnc1-c1cccc(OC)c1	1.1%	-4.5%	-38.0%[12.7 µM]	-16.4%[11.4 µM]	-3.7%	68.1%
Cc1ccc(C(=O)NCc2sccc2C)cn1	.	-0.8%	.	.	.	.
O=C(Nc1ccccc1)Nc1ccc(Cl)nc1Cl	.	3.16µM*	.	-2.0%	.	35.3%
CCOC(=O)c1ccc(NC(=O)c2ccccc2[N+](=O)[O-])cc1	-4.3%	-14.7%	-40.0%[59 µM]	-32.3%[57.1 µM]	-21.3%	?
COc1ccc(OC)c(NC(=O)c2ccc3c(c2)c(C)c(C)n3Cc2ccc(F)cc2)c1	.	-9.5%	?	?	25.1µM*	15.3%
Cn1c(=O)c2c(ncn2CCN(CCO)Cc2ccccc2)n(C)c1=O	5.1%	-24.7%	39.8µM*	-8.1%	4.8%	15.5%
COCCNC(=O)CN(Cc1ccc2c(c1)OCO2)C(=O)CCC(=O)Nc1nccs1	15.9%	0.0%	-34.1%	28.2µM*	8.3%	-7.8%
COc1ccc(OC)c(C2=NS(=O)(=O)N(C)C(C(=O)Nc3cccc(C(C)=O)c3)=C2)c1	17.8%	-16.7%	44.7µM*	15.8µM*	?	-11.2%
COCCCN1C(=O)/C(=C/c2ccc(CNS(=O)(=O)c3ccccc3)o2)C(C(=O)OC)=C1C	14.1µM*	-11.4%	28.2µM*	56.2µM*	-38.1%	-11.3%
